Source: PMC4336329 (PLoS ONE, 2015)
Screen size: about 310,000 compounds; about 2,200 (0.71%) showed an effect of 50% or more. The effect is printed as a negative number. For the sample, strong results were picked, then their nearest neighbours and some compounds at random.

target: human ether-à-go-go-related gene (hERG) potassium channel (human, UniProt Q12809); test: primary screen, population patch clamp on CHO cells stably expressing hERG; higher = less effect of the substance
Sequence (Q12809 whole entry, looked up): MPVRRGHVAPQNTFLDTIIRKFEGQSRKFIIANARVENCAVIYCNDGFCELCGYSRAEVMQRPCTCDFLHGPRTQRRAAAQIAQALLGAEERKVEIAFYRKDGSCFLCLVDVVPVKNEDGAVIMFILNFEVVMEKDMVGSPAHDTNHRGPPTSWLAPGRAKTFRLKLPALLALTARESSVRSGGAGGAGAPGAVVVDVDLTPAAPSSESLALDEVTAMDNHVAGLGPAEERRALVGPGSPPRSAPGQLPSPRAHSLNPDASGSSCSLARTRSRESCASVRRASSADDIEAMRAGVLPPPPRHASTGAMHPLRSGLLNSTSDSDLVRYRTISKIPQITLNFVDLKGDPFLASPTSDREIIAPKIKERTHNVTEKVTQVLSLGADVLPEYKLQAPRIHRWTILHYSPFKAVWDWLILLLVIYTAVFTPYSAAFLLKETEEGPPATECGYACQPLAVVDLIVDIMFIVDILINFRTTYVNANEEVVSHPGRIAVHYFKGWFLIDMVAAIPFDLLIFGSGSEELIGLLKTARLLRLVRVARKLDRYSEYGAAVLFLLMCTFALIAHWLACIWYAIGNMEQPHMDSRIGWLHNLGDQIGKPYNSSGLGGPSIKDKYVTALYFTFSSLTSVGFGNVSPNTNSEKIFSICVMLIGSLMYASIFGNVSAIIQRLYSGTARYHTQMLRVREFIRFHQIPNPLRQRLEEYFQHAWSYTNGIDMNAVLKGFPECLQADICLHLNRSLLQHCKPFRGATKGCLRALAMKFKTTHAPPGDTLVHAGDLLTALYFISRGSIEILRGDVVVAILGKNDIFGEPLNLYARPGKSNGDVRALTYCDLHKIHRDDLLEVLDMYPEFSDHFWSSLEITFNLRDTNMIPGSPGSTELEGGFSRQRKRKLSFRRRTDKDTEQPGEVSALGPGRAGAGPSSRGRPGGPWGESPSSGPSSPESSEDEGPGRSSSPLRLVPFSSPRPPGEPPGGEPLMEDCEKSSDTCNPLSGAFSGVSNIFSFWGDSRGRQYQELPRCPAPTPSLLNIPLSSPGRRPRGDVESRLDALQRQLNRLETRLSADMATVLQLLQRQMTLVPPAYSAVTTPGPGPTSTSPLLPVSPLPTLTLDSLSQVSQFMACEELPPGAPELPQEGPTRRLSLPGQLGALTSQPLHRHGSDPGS

SMILES	hERG current change (%, negative = inhibition) at 1uM [%]
COc1ccc(/C=C(\NC(=O)c2ccc(C)cc2)C(=O)NCCCn2ccnc2)cc1OC	12.1
COc1ccc(CN(CC(=O)NC2CCCCC2)C(=O)CCCC(=O)Nc2ccccn2)cc1	9.4
COC(=O)C(C)Sc1nnc(SC(C)C(=O)OC)s1 (stereo not drawn)	23
O=C(Cc1c(F)c(F)c(F)c(F)c1F)Nc1nc(-c2ccccc2)cs1	9.84
CC(=O)c1ccc(N2CCN(CC(O)COCc3ccco3)CC2)cc1 (stereo not drawn)	-29.3
COCCCC1CCN(C(=O)C2CCC(=O)N(CC3CCCCC3)C2)CC1 (stereo not drawn)	2.85
NC(=O)CSc1nc(-c2ccccc2)c(-c2ccccc2)o1	8.48
CC1CCN(CCCCOc2ccccc2-c2ccccc2)CC1.O=C(O)C(=O)O	-74.9
COc1ccccc1N(CC(=O)NC1CCCC1)C(=O)CCC(=O)Nc1cc(C)on1	8.06
CCN(CC1CCCN(CCc2cccc(OC)c2)C1)C(=O)c1ccc(COC)o1 (stereo not drawn)	-51.1
CCCC[C@@H]1C[C@H]1[C@@H](NC(=O)c1ccco1)c1ccc(Cl)cc1	6.22
CCOc1ccc(CN2CCN(Cc3cc4c(cc3Cl)OCO4)CC2CCO)cc1 (stereo not drawn)	-62.9
COc1ccc(Br)cc1C(=O)Nc1ccccc1N1CCN(C(=O)c2ccccc2)CC1	7.55
O=C(c1noc2c1CCCC2)N1CCN(c2ccc(F)cc2)CC1	20
COc1cc(C(CCN2CCN(c3ccccc3)CC2)c2c(OC)cc(OC)c3c(C)cc(=O)oc23)cc(OC)c1OC (stereo not drawn)	9.23
CCOC(=O)c1sc2nc(C)nc(NCc3ccc(F)cc3)c2c1C	17.8
Cc1cc(-c2nn(-c3ccccc3F)cc2CN2CCN(c3ccncc3)CC2)c(C)s1	-69.3
CCCCNc1ncnc2sc3c(c12)CCN(CCC)C3	-80.9
COc1nc(OC)nc(N2CCC(C(=O)NCc3ccco3)CC2)n1	-0.721
COc1ccc(CCN(C(=O)/C=C/C(=O)O)C2CC(=O)N(c3ccccc3)C2=O)cc1 (stereo not drawn)	8.45
O=C(N/C(=C\c1ccco1)C(=O)N1CCCC1)c1ccccc1	14.4
COc1ccc(CNC(=O)C(C)Sc2nc3ccccc3c(=O)n2CCCN2CCOCC2)cc1 (stereo not drawn)	-95
CC1CCc2nc3ccccc3c(C(=O)OCC(=O)NC3CCS(=O)(=O)C3)c2C1 (stereo not drawn)	13
CCN(CC)CCCNC(=S)Nc1ccc(Br)cc1	-8.09

SMILES	hERG current change (%, negative = inhibition) at 1uM [%]
Cc1cc(C)cc(NC(=O)CSc2nnc(CNC(=O)c3ccco3)n2C)c1	14.2
Cc1ccc(NC(=O)c2c3c(nc4ccccc24)CCC3)cc1	7.04
Cc1c(NC(=O)c2cccc(-c3cc4ccccc4oc3=O)c2)cccc1-c1nc2ncccc2o1	12.7
CCCCn1c(N)c(N(CCOC)C(=O)c2ccc(OCc3c(C)noc3C)cc2)c(=O)[nH]c1=O	19
CN(CC1CCCN(CCc2ccccc2F)C1)C(=O)c1ccoc1 (stereo not drawn)	-25.9
CCc1ccc(N2C(=O)NC(=O)C(CCc3ccncc3)(CCc3ccncc3)C2=O)cc1	-41.1
CCOC(=O)C[n+]1c(C)csc1C.[Br-]	9.26
O=C(CSc1ccccc1)N1CCCC(N2CCN(c3ccccc3)CC2)C1 (stereo not drawn)	2.18
O=C(Nc1ccc(F)cc1F)N1CCN(C/C=C/c2ccccc2)CC1	-15.3
CSc1ccc(/C=C(\NC(=O)c2ccccc2)C(=O)NCCN2CCOCC2)cc1	-44.3
O=C(CCn1c(=O)[nH]c2ccccc2c1=O)N1CCN(c2ccc(Cl)cc2)CC1	-4.13
COc1ccc(C(=O)N2CCN(c3ccccc3Cl)CC2)cc1S(=O)(=O)NC1CC1	7.63
COc1cc(C(=O)O)c2c(c1C)OC(=O)c1c(C)cc(O)c(C=O)c1O2	22.5
Cc1ccc(C(=O)N/C(=C\c2cccs2)C(=O)N2CCN(C)CC2)cc1C	-77.2
CCN1CCN(CCc2nc3cc(NC(=O)COc4ccc(Cl)cc4)ccc3n2C)CC1	-26.8
Cc1nc2ncnn2c(C)c1CCC(=O)N1CCc2ccccc2C1	-19.5
CCOC(=O)c1c(NC(=O)CCS(=O)(=O)c2ccccc2)sc2c1CCN(C)C2.Cl	-9.18
CC(=O)Nc1ccc(N/C(N)=N/c2nc(C)cc(C)n2)cc1	8.5
O=C1c2[nH]nc(-c3ccccc3O)c2C(c2ccc(F)cc2)N1Cc1ccco1 (stereo not drawn)	13.1
CCOc1ccc(NC(=O)CCNC(=O)Cn2cnc3ccccc3c2=O)cc1	18.9
Cc1ccc(SCC(=O)Nc2ccc(C(=O)Nc3ccc(O)cc3)cc2)cc1	12.6
COc1cccc(-c2nc(OC(C)C)c3ccccc3n2)c1	7.09
Cc1cc(C(=O)NN=C(Cc2ccccc2)Cc2ccccc2)c(C)o1	4.29
O=C(Nc1ccnn1C1CCN(Cc2ccc(CO)o2)CC1)c1ccccc1	-0.976

SMILES	hERG current change (%, negative = inhibition) at 1uM [%]
CC1=C(C(=O)NC2CC(C)(C)Cc3c2cnn3-c2cccc(F)c2)OCCO1 (stereo not drawn)	-3.59
N=c1c2c(-c3ccccc3)c(-c3ccccc3)n(Cc3ccco3)c2ncn1CCO	-52.2
Cc1ccc(CC(=O)NC2CCN(Cc3ccccc3)CC2)cc1	7.9
Cc1ccc(Oc2cc(C#N)c(C#N)cc2-n2nnc3ccccc32)cc1C	7.63
COc1cccc2c3c(c(C)nc12)CCN3c1ccccc1	-8.76
CCCOc1ccc(C(=O)N2CCN(c3ccc(NC(=O)CC)cc3Cl)CC2)cc1	-58.7
CCOc1ccc(NC(=O)CN(c2ccc(OC)cc2)S(C)(=O)=O)cc1	8.87
CC(=O)c1ccc(N2CCN(C(=O)COc3ccc(F)cc3)CC2)c(F)c1	-62.7
O=C1c2ccc3c4c(ccc(c24)C(=O)N1NC(=O)C(F)(F)F)CC3	10.1
Cc1cccn2c(=O)c3cc(C(=O)NC4CCCCC4)c(=N)n(CCN4CCOCC4)c3nc12	-51.7
NC(=O)c1ccccc1NC(=O)CN1CCN(Cc2ccccc2)CC1	-77.7
CCOc1ccc(N(C(=O)c2cnccn2)C(C(=O)NC2CCCCC2)c2ccc(O)cc2)cc1 (stereo not drawn)	12.4
Fc1ccc(CSc2nnc3ccc(-c4ccncc4)nn23)cc1	-61.2
CCCn1c(=N)c(C(=O)NC2CCCC2)cc2c(=O)n3cccc(C)c3nc21	-84.1
Cc1cccnc1CN1CCN(Cc2nc(Cc3cccc(F)c3)no2)CC1	6.2
CCc1ccc(CN(C)C(=O)C2CCC(=O)N(Cc3cccc(OC)c3)C2)nc1 (stereo not drawn)	4.11
O=C(CCN1CCN(CC(=O)Nc2ccccc2Cl)CC1)Nc1ccccc1F	-54
Fc1cccc(NC(=S)NNc2ccccc2)c1	10.7
CC(=O)c1ccc(C(=O)NC2CC(C)(C)Cc3c2cnn3-c2ccccc2)cc1 (stereo not drawn)	5.88
O=C(/C=C/c1ccc(Cl)cc1)N1CCN(c2ccc(Cl)cc2[N+](=O)[O-])CC1	-81.4
COc1cccc(NC(=O)NC2(C(F)(F)F)Oc3ccccc3O2)c1	8.19
CSCCC(/C(O)=C(\C#N)c1nc2ccccc2[nH]1)N1C(=O)c2ccccc2C1=O (stereo not drawn)	5.68
CC(CCc1ccc(O)cc1)NCCc1ccc(O)c(O)c1.Cl (stereo not drawn)	2.55
Cc1ccc(C)c(NC(=O)COC(=O)CNC(=O)c2ccccc2Cl)c1	9.98

SMILES	hERG current change (%, negative = inhibition) at 1uM [%]
CCOC(=O)c1c(NC(=S)Nc2ccccc2)sc2c1CCN(C)C2	-62.8
COc1cc(/C=c2\sc3n(c2=O)CCCN=3)ccc1O	13.5
Cc1[nH]c2ccccc2c1C(=O)CN1CCN(C/C=C/c2ccccc2)CC1	-50.4
COc1ccc(C(=O)CN2C3=NCCCN3c3ccccc32)cc1OC	-6.85
CS(=O)(=O)c1cccc(-c2nnc(NC(=O)C3=COCCO3)o2)c1	0.983
C1CCN(c2nc(N3CCCCC3)nc(N3CCNCC3)n2)CC1	2.68
COc1ccc(N(CC(=O)O)S(=O)(=O)c2cccnc2)cc1	14.2
CC(C)CCC(CCNCc1ccccn1)c1ccc(Cl)cc1 (stereo not drawn)	-40.7
NS(=O)(=O)c1ccc(CCNC(=O)CN2CCN(Cc3cccc4ccccc34)CC2)cc1	8.33
Cc1ccc(-c2cc(C(=O)Nc3cccnc3)c3ccccc3n2)s1	12.1
O=C(c1cncc(Br)c1)N1CCN(c2ccc(N3CCOCC3)nn2)CC1	9.87
CCN1C(=O)[C@H]2[C@@H](c3ccc(-c4ccc(OC)cc4)cc3)N3CCC[C@@]3(C(=O)OC)[C@H]2C1=O.O=C(O)C(F)(F)F	11.6
CCOc1ccc(CCNC(=O)CN2CCN(Cc3ccccc3F)C2=O)cc1OCC	-0.385
CCN1CCN(Cc2cc(=O)oc3ccc(C)cc23)CC1	11.9
COc1cccc(Nc2nc(Nc3ccc(Cl)c(C(=O)O)c3)nc(C)c2[N+](=O)[O-])c1	9.52
Cc1cc(N2CCN(C(=O)c3ccco3)CC2)nc(-c2ccccc2)n1	-22.6
Cc1nc2ccc3nc(NC(=O)c4ccc5c(c4)OCCO5)sc3c2s1	9.46
O=C(COn1nnc2ccc(Cl)cc21)NCc1ccccc1	0.51
CC(=O)NCCc1nc(-c2ccc(Cl)cc2)no1	10.3
O=C(c1ccc(Cl)s1)N1CCCC(N2CCN(c3ccc(F)cc3)CC2)C1 (stereo not drawn)	-63.2
CCC(C)NS(=O)(=O)c1ccc(NC(C)=O)cc1 (stereo not drawn)	11.2
Br.O=C(CN1C2=NCCCN2c2ccccc21)c1ccc([N+](=O)[O-])cc1	-54
CC1C(=O)N2CCCc3cc(NC(=O)C(=O)NCc4ccccn4)cc1c32 (stereo not drawn)	8.33
CCCCC(c1nnnn1C1CCCC1)N1CCN(C(=O)c2ccco2)CC1.Cl (stereo not drawn)	-13.5
